Results filed as inconclusive are left out. Activity calls are given as the source filed them. The call rests on the fitted dose curve; in most records, active means well fitted curve in the direction sought with a large enough effect; inconclusive means small, poorly fitted or top-dose-only effect, or another doubt; inactive means no such curve, though single readings can be large; an effect the other way counts as inactive or inconclusive.
Assays:
[1] = S16 Schwann cell viability assay (CellTiter-Glo assay) (AID 624031);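 further: native untransfected S16 rat Schwann cells; cellular ATP luminescence as a viability measure; nearly all actives have a fitted effect of over 70% in size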
In short: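 Cells were seeded at 500-750 per well in phenol red-free DMEM with 10% FBS and left overnight. Compounds or DMSO were pinned in, incubation ran 24 h at 37 °C/5% CO2, then CellTiter-Glo reagent was added and luminescence measured.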

ATS189 = experiment: qHTS profiling for inhibitors of Plasmodium falciparum proliferation (AID 504749); further: nearly all actives have a fitted effect of over 60% in size; details: P. falciparum in erythrocytes, SYBR Green DNA, 72 h; series mostly up to 12.8 µM
In short: (§1)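 Quantitative HTS: compounds pinned into medium, infected erythrocytes added (0.3% parasitemia, 2.5% hematocrit), 72 h culture at 37 C under 5% CO2. Saponin/Triton lysis with SYBR Green I, overnight RT, then fluorescence read.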

ATS95 = experiment: as above; details: P. falciparum in erythrocytes, SYBR Green DNA, 72 h; series mostly up to 12.8 µM
In short: as §1

CP191 = experiment: as above; details: P. falciparum in erythrocytes, SYBR Green DNA, 72 h; series mostly up to 12.8 µM
In short: as §1

CP203 = experiment: as above; details: P. falciparum in erythrocytes, SYBR Green DNA, 72 h; series mostly up to 12.8 µM
In short: as §1

CP211 = experiment: as above; details: P. falciparum in erythrocytes, SYBR Green DNA, 72 h; series mostly up to 12.8 µM
In short: as §1

CP217 = experiment: as above; details: P. falciparum in erythrocytes, SYBR Green DNA, 72 h; series mostly up to 12.8 µM
In short: as §1

CP237 = experiment: as above; details: P. falciparum in erythrocytes, SYBR Green DNA, 72 h; series mostly up to 12.8 µM
In short: as §1

CP269 = experiment: as above; details: P. falciparum in erythrocytes, SYBR Green DNA, 72 h; series mostly up to 12.8 µM
In short: as §1

DIV30 = experiment: as above; details: P. falciparum in erythrocytes, SYBR Green DNA, 72 h; series mostly up to 12.8 µM
In short: as §1

Dd2 = experiment: as above; details: P. falciparum in erythrocytes, SYBR Green DNA, 72 h; series mostly up to 12.8 µM
In short: as §1

N140 = experiment: as above; details: P. falciparum in erythrocytes, SYBR Green DNA, 72 h; series mostly up to 12.8 µM
In short: as §1

P93_24 = experiment: as above; details: P. falciparum in erythrocytes, SYBR Green DNA, 72 h; series mostly up to 12.8 µM
In short: as §1

P94_40 = experiment: as above; details: P. falciparum in erythrocytes, SYBR Green DNA, 72 h; series mostly up to 12.8 µM
In short: as §1

PAD = experiment: as above; details: P. falciparum in erythrocytes, SYBR Green DNA, 72 h; series mostly up to 12.8 µM
In short: as §1

PC26 = experiment: as above; details: P. falciparum in erythrocytes, SYBR Green DNA, 72 h; series mostly up to 12.8 µM
In short: as §1

PC49 = experiment: as above; details: P. falciparum in erythrocytes, SYBR Green DNA, 72 h; series mostly up to 12.8 µM
In short: as §1

7G8 = experiment: as above; details: P. falciparum in erythrocytes, SYBR Green DNA, 72 h; series mostly up to 12.8 µM
In short: as §1

GB4 = experiment: as above; details: P. falciparum in erythrocytes, SYBR Green DNA, 72 h; series mostly up to 12.8 µM
In short: as §1

PC15 = experiment: as above; details: P. falciparum in erythrocytes, SYBR Green DNA, 72 h; series mostly up to 12.8 µM
In short: as §1

Measured: Potency

CC[C@H](NC(C)C)[C@H](O)c1ccc(O)c(O)c1
not listed: 7G8 | GB4 | PC15
inactive: all other assays above

CCN[C@@H]1C[C@H](C)S(=O)(=O)c2sc(S(N)(=O)=O)cc21
not listed: [1]
inactive: all other assays above

O=c1[nH]c(=O)n([C@@H]2C[C@H](O)[C@H](CO)O2)cc1I
inactive: all assays above

C[C@@H](C(=O)O)c1ccc(C(=O)c2cccs2)cc1
not listed: [1]
inactive: all other assays above

O=c1[nH]cnc2c1ncn2C1OC(CO)C(O)C1O (stereo not drawn)
not listed: N140
inactive: all other assays above

CC(=O)N(CC(O)CN(C(C)=O)c1c(I)c(C(=O)NC[C@@H](O)CO)c(I)c(C(=O)NC[C@@H](O)CO)c1I)c1c(I)c(C(=O)NC[C@@H](O)CO)c(I)c(C(=O)NC[C@@H](O)CO)c1I
inactive: all assays above

CN[C@@H](CC(C)C)C(=O)N[C@@H]1C(=O)N[C@H](CC(N)=O)C(=O)N[C@@H]2C(=O)N[C@H]3C(=O)N[C@H](C(=O)N[C@H](C(=O)O)c4cc(O)cc(O)c4-c4cc3ccc4O)[C@H](O)c3ccc(c(Cl)c3)Oc3cc2cc(c3O[C@H]2O[C@@H](CO)[C@@H](O)[C@@H](O)[C@@H]2O[C@@H]2C[C@](C)(N)[C@H](O)[C@H](C)O2)Oc2ccc(cc2Cl)[C@@H]1O
inactive: all assays above

O=C(O)/C=C\c1ccc(Cn2ccnc2)cc1
not listed: CP269
inactive: all other assays above

CCCN[C@@H](C)C(=O)Nc1c(C)csc1C(=O)OC
inactive: all assays above

NS(=O)(=O)c1cc([C@@]2(O)NC(=O)c3ccccc32)ccc1Cl
inactive: all assays above

CC1(C)Oc2ccc(C#N)cc2[C@H](N2CCCC2=O)[C@H]1O
inactive: all assays above

C[N+]1(C)CCC[C@@H](OC(=O)C(O)(c2ccccc2)c2ccccc2)C1
inactive: all assays above

C/C=C\C(=O)N(CC)c1ccccc1C
inactive: all assays above

CC(=O)Nc1c(I)c(C(=O)N[C@H]2[C@@H](O)[C@H](O)[C@H](CO)O[C@@H]2O)c(I)c(N(C)C(C)=O)c1I
inactive: all assays above

CC1(C)S[C@@H]2[C@H](NC(=O)[C@H](C(=O)O)c3ccsc3)C(=O)N2[C@H]1C(=O)O
inactive: all assays above

From PubChem BioAssay (NCATS)
